Measurements reported in PubChem BioAssay (EPA / NIEHS).
Inconclusive results are not listed. Calls of active or inactive are those of the source. The calls were made as follows, unless noted: active = hit-call score of the fitted dose curve at least 0.9, where 1 is the maximum; inactive = score below 0.9.

How the values were obtained:
[1] = CCTE_Harrill_HTTr_Viability_MCF7: CCTE's 6-hour Cell Viability Assessment for the High-Throughput Transcriptomics (HTTr) Platform, in MCF-7 cells cultured in DMEM + 10% fetal bovine serum, Harrill Lab (AID 2284010)
In short: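 Cells were dosed with chemicals in an eight-point dilution series, imaged 6 hours later for propidium iodide uptake, and the endpoint was analyzed by bidirectional fitting against DMSO as negative control.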

[2] = CCTE_Harrill_HTTr_Apoptosis_MCF7: CCTE's 6-hour Apoptosis Assessment for the High-Throughput Transcriptomics (HTTr) Platform, in MCF-7 cells cultured in DMEM + 10% fetal bovine serum, Harrill Lab (AID 2284011)
In short: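 MCF-7 (DMEM + 10% FBS), 384-well; 8-pt dilution series, 6 h chemical exposure; caspase-3/7 activation via CellEvent Caspase 3/7 Green, HCI; bidirectional fit vs DMSO.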

[3] = CCTE_Harrill_HTTr_CellCount_MCF7: CCTE's Cell Proliferation Assessment for the High-Throughput Transcriptomics (HTTr) Platform, Harrill Lab (AID 2284012; active = hit-call score of the fitted dose curve at least 0.9, where 1 is the maximum;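 also: count of Hoechst-stained nuclei per well by high-content imaging in MCF-7 cells; cells exposed to compound for six hours; intended direction is loss of nuclei count meaning fewer cells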)
In short: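 Chemicals in eight-point dilution series are added to MCF-7 cells for six hours, nuclei are stained with Hoechst and imaged, and per-well nuclei counts are fitted in both directions relative to DMSO controls.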

Structure (SMILES)	outcome [1]	outcome [2]	outcome [3]	AC50 [1]	AC50 [3]
CCCC1O[C@@H]2C[C@H]3[C@@H]4CCC5=CC(=O)C=C[C@]5(C)[C@H]4[C@@H](O)C[C@]3(C)[C@]2(C(=O)CO)O1 (some centres undefined)	inactive	inactive	inactive	–	–
CC(C)C[C@H](NC(=O)OCC1c2ccccc2-c2ccccc21)C(=O)O	inactive	inactive	inactive	–	–
CS(=O)(=O)OCCCCOS(C)(=O)=O	inactive	inactive	inactive	–	–
CS(C)=O	inactive	inactive	–	–	–
CCCN(CCC)S(=O)(=O)c1ccc(C(=O)O)cc1	inactive	inactive	–	–	–
CC(C)(C)c1ccc(C(=O)O)cc1	inactive	inactive	inactive	–	–
Cc1ncc([N+](=O)[O-])n1CCO	inactive	inactive	–	–	–
C[C@@H]1CCN(C(=O)[C@H](CCCN=C(N)N)NS(=O)(=O)c2cccc3c2NC[C@H](C)C3)[C@@H](C(=O)O)C1	inactive	inactive	inactive	–	–
Nc1ccccc1[N+](=O)[O-]	inactive	inactive	–	–	–
CN(c1nccc(=O)[nH]1)C1CCN(c2nc3ccccc3n2Cc2ccc(F)cc2)CC1	inactive	inactive	–	–	–
CC(=O)CC(=O)Nc1ccccc1	inactive	inactive	inactive	–	–
COc1ccc(CCN2CCC(Nc3nc4ccccc4n3Cc3ccc(F)cc3)CC2)cc1	–	inactive	–	76.2 µM (active)	79.2 µM (active)
ON=C1CCCCC1	inactive	inactive	inactive	–	–
CC(C)(CO)[C@@H](O)C(=O)NCCC(=O)O	inactive	inactive	inactive	–	–
CCC1(c2ccccc2)C(=O)NCNC1=O	inactive	inactive	inactive	–	–
COCCOCCOCCO	inactive	inactive	–	–	–
C=C(C)[C@@H]1CC=C(C)C(=O)C1	inactive	inactive	–	–	–
Nc1ccn([C@H]2CS[C@@H](CO)O2)c(=O)n1	inactive	inactive	inactive	–	–
Cc1ccc(-c2ccccc2)cc1	inactive	inactive	inactive	–	–

Structure (SMILES)	outcome [1]	outcome [2]	outcome [3]	AC50 [1]	AC50 [3]
CC1(C)O[C@@H]2C[C@H]3[C@@H]4CCC5=CC(=O)C=C[C@]5(C)[C@@]4(F)[C@@H](O)C[C@]3(C)[C@]2(C(=O)CO)O1	inactive	inactive	–	–	–
CC(C)c1ccccc1O	inactive	inactive	inactive	–	–
CCCSc1ccc2nc(NC(=O)OC)[nH]c2c1	inactive	inactive	–	–	–
CCCCCc1ccco1	inactive	inactive	inactive	–	–
C[C@H]1C[C@@H](O)CC(C)(C)C1	inactive	inactive	inactive	–	–
CCCCCCCCCC(=O)OC	inactive	inactive	inactive	–	–
O=C(O)CCCCCCCCCCCC(=O)O	inactive	inactive	inactive	–	–
CN(C)CCOC(C)(c1ccccc1)c1ccccn1 (centres undefined)	inactive	inactive	inactive	–	–
O=CCc1ccccc1	inactive	inactive	inactive	–	–
C=CCOC(=O)CCCCCC	inactive	inactive	inactive	–	–
Cc1cc(C)nc(NS(=O)(=O)c2ccc(N)cc2)n1	inactive	inactive	–	–	–
O=P(O)(O)O	inactive	inactive	inactive	–	–
OCC#CCO	inactive	inactive	inactive	–	–
COC(=O)c1ccc(C)cc1C1=NC(C)(C(C)C)C(=O)N1 (centres undefined) (tested in a mixture with another compound)	inactive	inactive	–	–	–
CN1C(=O)c2ccccc2C1=O	inactive	inactive	inactive	–	–
c1ccc(CCc2ccccc2)cc1	inactive	inactive	inactive	–	–
N[C@@H](Cc1cc(I)c(Oc2cc(I)c(O)c(I)c2)c(I)c1)C(=O)O	inactive	inactive	inactive	–	–
CC(C)NCC(O)COc1ccc(CC(N)=O)cc1 (centres undefined)	inactive	inactive	–	–	–
